# Experimental data taken from PubChem BioAssay AID1626 (SRMLSC, 2009).
# The whole screen tested about 220,000 compounds, of which about 2,000 (0.91%) were called active. Another 2% or so got no clear call; they are omitted. The list is a sample of the results. Potency and affinity values are given separately. Unmarked numbers belong to inactive results. No stated cut-off is given here; in the data, inconclusive means inhibition above about 80% without an active follow-up result; inactive means below that; test concentration not stated here.
# Experiment: M. tuberculosis H37Rv growth inhibitors, H37Rv strain (AID 1626);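 further: bacteria incubated seven days before Alamar blue readout; 0% = bacteria only wells and 100% = bacteria with antibiotic wells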
# Details: active compounds read high, concentration not given here
row,SMILES,inhibition [%]
1,CCN(CC)c1ccc(CNc2nc3ccccc3n2CCN2CCOCC2)cc1,6.6
2,COc1ccc(CNc2nc3ccccc3n2CCN2CCCCC2)cc1,-0.5
3,Cc1ccc(S(=O)(=O)NCc2ccc(C(=O)N(C)CCC#N)cc2)cc1,4.15
4,Cc1ccc(NC(=O)c2cnccn2)cc1,3.69
5,O=C(CCNc1cccc(C(F)(F)F)c1)c1ccco1,53.5
6,O=C(Nc1ccc(Cl)c(C(F)(F)F)c1)c1ccco1,10.7
7,O=C(COC(=O)CCS(=O)(=O)c1ccc(Cl)cc1)NC1CCCCC1,0.69
8,COc1cccc(-c2nnc(SCC(=O)Nc3cc(C)on3)n2C)c1,-2.38
9,Cc1ccc(-c2nnc(SCCC(=O)N3CCOCC3)o2)cc1,77.5
10,Cc1cc(NC(=O)CSc2nnc(-c3ccc(O)cc3)o2)no1,-6.89
11,Cc1cc(NC(=O)CSc2nnc(Cc3ccccc3)o2)no1,-8.58
12,CCOc1ccc(-c2nnc3ccc(SCC(=O)Nc4cc(C)on4)nn23)cc1,4.14
13,Cc1cc(NC(=O)CSc2nnc(-c3ccco3)o2)no1,-3.8
14,O=C(CCSc1nnc(-c2ccc(O)cc2)o1)N1CCOCC1,-1.1
15,Cc1cc(NC(=O)CSc2nnc(COc3ccccc3)o2)no1,3.02
16,COc1cc(OC)c(Nc2cc(C)nc3nc(C)nn23)cc1Cl,10.9
17,COc1ccccc1N1CCN(C(c2ccc(Cl)cc2)c2nnnn2C(C)(C)C)CC1 (configuration not stated),3.99
18,COc1ccc(-n2c(O)c(C=Nc3c(C)n(C)n(-c4ccccc4)c3=O)c(=O)[nH]c2=O)cc1,6.56
19,CN(c1ccc(C(=O)N2CCN(Cc3ccc4c(c3)OCO4)CC2)cc1)S(=O)(=O)c1ccccc1,7.14
20,O=C(Nc1cccc(NC(=S)NC(=O)c2cccs2)c1)c1ccccc1,-2.28
21,CSc1cccc(NC(=S)N(CCC(C)C)C2CCN(C(C)=O)CC2)c1,-6.61
22,CC(N)C(=O)c1ccco1 (configuration not stated),-3.4
23,COc1ccccc1NC(=S)NNC(=O)c1cc(C)nn1C,-9.1
24,Cc1cc(NC(=O)CSc2nnc(-c3ccoc3C)o2)no1,4.02
25,Cc1ccc(NCc2nnc(SCC(=O)Nc3cc(C)on3)n2C)cc1,-5.91

row,SMILES,inhibition [%]
1,O=C(CSc1nnc(-c2ccc(O)cc2)o1)Nc1ccc2c(c1)OCCO2,-0.38
2,COc1ccc(-c2nnc(SCC(=O)Nc3cc(F)ccc3C)o2)cc1,-6.49
3,COc1ccc(-c2nnc(SCC(=O)Nc3nncs3)o2)cc1,1.2
4,Cc1cc(NC(=O)CSc2ccc3c(c2)OCCO3)no1,-5.76
5,COc1ccccc1-n1c(CNc2ccc(F)cc2)nnc1SCC(=O)Nc1cc(C)on1,-4.09
6,COc1ccccc1-c1nnc(SCC(=O)Nc2c(Cl)cccc2Cl)o1,-3.32
7,Cc1cccc(NN=C2c3ccccc3-c3ccccc32)c1,1.34
8,Cc1cc(C)nc(SCc2nnc(SCC(=O)Nc3ccc(C)c(C)c3)o2)n1,0.69
9,Cc1ccc(-c2nn3c(C)nnc3s2)cc1NC(=O)c1ccc(-c2ccc(Cl)cc2Cl)o1,-7.97
10,Cc1ccccc1CSCC(=O)NC1CCCC1,3.78
11,Cc1ccccc1NC(=S)N(C)Cc1cn(C)c2ccccc12,2.82
12,COc1ccc(CCNC(=O)CSc2nnc(-c3ccc(F)cc3)o2)cc1OC,-1.7
13,O=C(CSc1nnc(-c2ccc(F)cc2)o1)NC1CCCCC1,-0.23
14,O=C(O)CCc1nn2c3ccccc3n(CCO)c2nc1=O,2.12
15,Cc1ccc(-c2csc3nc[nH]c(=O)c23)cc1,-5.48
16,S=c1[nH]cnc2scc(-c3ccc(Cl)cc3)c12,76.4
17,COc1ccc(/C=C/C(=O)Nc2nc(N)n(-c3ccccc3)n2)cc1,6.8
18,Nc1nc(NC(=O)/C=C/c2ccccc2)nn1-c1ccccc1,-0.46
19,Cn1c(C(C#N)C(=O)c2sc3ccccc3c2Cl)nc2ccccc21 (configuration not stated),94.3
20,O=C(Nc1nc2ccccc2n1CCN1CCCCC1)c1ccco1,6.64
21,CCCn1c(NCc2ccco2)nc2ccccc21,-3.29
22,O=C(Nc1nc2ccccc2n1Cc1ccc(Cl)cc1)c1ccco1,16.1
23,Cn1c(C(C#N)C(=O)Cc2cccc3ccccc23)nc2ccccc21 (configuration not stated),-15.5
24,Cc1ccc(Cn2c(NS(=O)(=O)c3ccccc3)nc3ccccc32)cc1,84.8
25,CC(O)C1C(=O)OC2(C)CC(C)(C)NC(=S)N12 (configuration not stated),-6.84

row,SMILES,inhibition [%]
1,CCOC(=O)c1c(NC(=O)CC)sc(C(C)=O)c1C,2.45
2,O=C(NN=C1CCCCCC1)c1c[nH]c2ccccc12,-1.9
3,Cn1c2c(c(=O)n(C)c1=O)CN(CCc1ccccc1)CN2,-1.68
4,Cc1cc(C)nc(Nc2nc(=O)c3ccccc3s2)n1,-3.37
5,NC(=O)[C@@H]1CCOc2c(I)cc([N+](=O)[O-])cc2C(=O)N[C@@H](CO)C(=O)NCC(=O)N1,-8.7
6,CC(=O)N1NC(=Nc2ccccc2)SC1(C)C,-6.07
7,O=C(CN1CCCC1)NCC12CC3CC(CC(C3)C1)C2,-7.14
8,COCCNC(=O)C(c1ccc(Cl)cc1)N(CCOC)C(=O)CCC(=O)Nc1nccs1 (configuration not stated),-6.72
9,Cc1cc(C)cc(N(C(=O)CCC(=O)Nc2ccccn2)C(C(=O)NC(C)C)c2ccc(O)cc2)c1 (configuration not stated),4.72
10,Nc1nc(SCc2ccc(Cl)cc2Cl)ns1,28.5
11,Nc1nc(NC(=O)c2ccccc2)nn1-c1ccccc1,-1.03
12,Nc1nc(NC(=O)c2ccco2)nn1-c1ccccc1,-7.46
13,COc1ccc(/C=N/NC(=O)c2ccn[nH]2)cc1Cn1nc(C)c([N+](=O)[O-])c1C,1.53
14,O=C(Cc1ccccc1[N+](=O)[O-])N1CCc2ccccc2C1,-4.17
15,CC(OC(=O)CCCOc1ccccc1)C(=O)NC(N)=O (configuration not stated),-2.98
16,COCCCN=C1NN=C(c2cc(C)n(Cc3ccco3)c2C)CS1,-3.28
17,COCC(C)N=C1NN=C(c2cc(C)n(Cc3ccccc3Cl)c2C)CS1 (configuration not stated),5.76
18,COCCCN=C1NN=C(c2cc(C)n(-c3ccccc3)c2C)CS1,-2.89
19,Cc1cc(C2=NNC(=NC3CC3)SC2)c(C)n1-c1ccccc1F,-4.49
20,O=C(OCC(=O)N1c2ccccc2Sc2ccccc21)C1CC(=O)N(Cc2ccco2)C1 (configuration not stated),3.33
21,Brc1ccc(-c2c[n+]3c(n2-c2ccccc2)SCC3)cc1,1.71
22,CCOc1ccccc1CNC(=O)CCN1C(=O)COc2ccccc21,4.08
23,CCOC(=O)C1=C(c2ccccc2)NC(=O)NC1c1ccc(OCC#N)c(OC)c1 (configuration not stated),2.6
24,CCOC(=O)C1=C(c2ccccc2)NC(=O)NC1c1ccc(OC)c(OC)c1 (configuration not stated),-0.28
25,N#Cc1nc(-c2ccccc2F)oc1NC1CCCCC1,3.24

row,SMILES,inhibition [%]
1,CN(CC(=O)Nc1ccc(C#N)cc1)Cc1ccc(Cl)c(Cl)c1,11.2
2,CN(CC(=O)Nc1ccc(Cl)c(Cl)c1)C(=O)/C=C/c1ccc(F)cc1,-5.59
3,CCOP(=O)(OCC)C(Nc1cccc(C(F)(F)F)c1)c1ccc(F)cc1 (configuration not stated),0.98
4,c1cc2c(cc1C1=NNC(=NC3CC3)SC1)OCCO2,-0.26
5,C=CCN=C1NN=C(c2ccc3c(c2)OCCO3)CS1,-5.3
6,COc1ccccc1NS(=O)(=O)c1cc(NC(=O)c2ccco2)ccc1N1CCOCC1,9.4
7,O=c1[nH]c(=O)n(C2CCCCC2)c(O)c1C1NCCc2ccccc21 (configuration not stated),-2.63
8,COc1cc(NC(=S)Nc2ccccn2)cc(OC)c1,14.7
9,Cc1cc(C)c(C)c(S(=O)(=O)N2CCN(C(=S)NCC3CCCO3)CC2)c1C (configuration not stated),9.9
10,O=C(Nc1ccccc1O)c1ccc(Cl)cc1,-5.68
11,COc1ccc(C(=O)Nc2cc(Cl)ccc2OC(=O)c2ccc(OC)cc2)cc1,-1.73
12,CN(C)S(=O)(=O)c1cccc(C(=O)OCC(=O)NC2CCCc3ccccc32)c1 (configuration not stated),2.51
13,O=C(CSc1nc2ccccc2c(=O)n1-c1ccccc1)N1CCC1,-2.38
14,Cc1ccc(Oc2ccc(C(F)(F)F)cc2[N+](=O)[O-])c([N+](=O)[O-])n1,3.08
15,O=C(Nc1ccc(F)cc1)c1ccccc1Oc1ccc(C(F)(F)F)cc1[N+](=O)[O-],-1.92
16,OCCC1CN(Cc2cnc(-c3ccccc3)s2)CCN1C1CCCCC1 (configuration not stated),2.22
17,Cc1cccc(N=C2NN=C(c3ccc4c(c3)OCCO4)CS2)c1,6.79
18,COc1ccc(N=C2NN=C(c3ccc4c(c3)OCCO4)CS2)cc1,-3.14
19,Cc1cc(C2=NNC(=Nc3ccccc3)SC2)c(C)n1C,0.04
20,Cc1ccc(C2=NNC(=Nc3ccc(F)cc3)SC2)cc1,5.11
21,COCCn1c(C)cc(C2=NNC(=Nc3ccc(OC)cc3)SC2)c1C,-6.04
22,Fc1ccc(N=C2NN=C(c3cc(F)ccc3F)CS2)cc1,9.64
